# Test results taken from ChEMBL document CHEMBL3988442, “University of Dundee, Small-Polar-MMV Screening Library” (2021).
# In all, about 69,000 compounds went through this assay and about 950 (1.4%) showed an effect of 50% or more. The entries come from a sample that favours strong results as a whole.
# Test system: Mycobacterium tuberculosis
# Assay: Cornell M. t heat shock assay; further: in the data most compounds retested in dose-response had high values
# Format: functional, organism-based
# Set-up: dose or concentration left out as unconfirmed
row,SMILES,Percent Effect [%]
1,CN1CCCC1c1cncc(C(=O)NCCN2CCCCC2)n1 (centres undefined),-9.497
2,c1ccc2c(c1)CCN(c1ncnc3sc4c(c13)CCNC4)C2,12.7
3,CCS(=O)(=O)N1CC(=O)N(CCCc2ccccc2)CC(O)C1 (centres undefined),-6.774
4,Cn1ccnc1C(NCc1ccc(Br)cc1)c1ccccc1 (centres undefined),112.1
5,Cc1cnn(CCNCc2nc(-c3ccsc3)oc2C)c1,-4.227
6,O=C(c1ccoc1)N1CC[C@H]2C[C@@H](c3nnc(C4CC4)o3)O[C@@H]2C1,19.79
7,O=c1[nH]c(CCN2CCCCC2Cn2cccn2)nc2ccccc12 (centres undefined),29.01
8,Cn1ccnc1CNc1c(F)cccc1-n1cccn1,55.71
9,O=C(O)C(F)(F)F.O=C([C@H]1C[C@H]2OCC[C@H]2N(C(=O)c2ccncc2)C1)N1CCCC1,-34.63
10,O=C(O)C(F)(F)F.O=C(O)C(F)(F)F.c1ccc(CO[C@@H]2CN(Cc3nccs3)[C@@H]3COC[C@@H]32)nc1,32.68
11,CCOc1cccc(C(=O)Nc2ccn(CC)n2)c1,10.2
12,CC(C)NC(=O)CN1CCC(c2cccc(F)c2)C1 (centres undefined),-24.09
13,COCc1nn(C(C)C)c2c1CCN(Cc1ccoc1)C2.O=C(O)C(F)(F)F,-50.08
14,O=C(O)C(F)(F)F.O=C(O)C(F)(F)F.c1cncc(C2COC3(CCN(Cc4nccs4)CC3)C2)c1 (centres undefined),-9.404
15,CC(C)NC(=O)CC1COC2(CCN(Cc3ccsc3)CC2)C1.O=C(O)C(F)(F)F (centres undefined),-6.674
16,Cc1noc([C@@H]2CC[C@@H]3[C@@H](CCN3S(=O)(=O)c3ccccc3)O2)n1,-26.97
17,CN(C)S(=O)(=O)N1C[C@H]2C[C@H](C(=O)Nc3ccccc3)[C@@H](C1)O2,3.45
18,Cl.O=C(NC1CCCC1)c1ccnc(C2CCNCC2)c1,-6.855
19,NC(=O)C1CCN(C(=O)Cc2cnc(-c3c(Cl)cccc3Cl)s2)CC1,65.47
20,CN(Cc1ccco1)[C@@H]1CN(Cc2ccco2)[C@@H]2CCCO[C@H]12.O=C(O)C(F)(F)F.O=C(O)C(F)(F)F,13.61
21,CC(=O)N1N=C(c2ccccc2)OC1C(=O)NCCc1cccc(Cl)c1 (centres undefined),-5.794
22,CNC(=O)[C@H]1CO[C@H]2CCN(c3ncc(F)cn3)C[C@H]2C1.O=C(O)C(F)(F)F,-11.38
23,Cn1ncc2c1CN(Cc1ccc(F)cc1)CC2COCC1CC1.O=C(O)C(F)(F)F.O=C(O)C(F)(F)F (centres undefined),-18.92

row,SMILES,Percent Effect [%]
1,N#Cc1nc(COc2ccc3c(c2)OCO3)oc1NC1CCCCC1,5.438
2,CC(CN1CCOCC1)OC(=O)c1ccccc1I.Cl (centres undefined),-19.16
3,CCn1nc(C)c(CN(CCOC)Cc2ccccn2)c1C,-2.912
4,Cc1nc(-n2nc(-c3cccs3)cc2N)[nH]c(=O)c1C,103.7
5,CS(=O)(=O)N1CCN(c2ccnc(N3CCCC3)n2)CC1,3.373
6,COCCN1CC[C@@H]2OC[C@H](C(=O)NCc3cccs3)C[C@@H]2C1.O=C(O)C(F)(F)F,-7.487
7,Cn1cc(CN2CCCC23CCN(C(=O)c2ccncc2)CC3)cn1.O=C(O)C(F)(F)F,-22.55
8,O=C1NCCN1CCNc1cc(-c2ccncc2)nc2ccnn12,-39.13
9,Cc1noc(C)c1-c1nc(C2CCCNC2)ccc1CO.Cl.Cl (centres undefined),6.462
10,CCN1CCN(C)C(=O)C12CCN(Cc1csc(C)n1)CC2.O=C(O)C(F)(F)F,25.71
11,CSc1ccc(CNC(c2ccc(F)cc2)c2nccn2C)cc1 (centres undefined),112.9
12,CSCCC1c2nc[nH]c2CCN1Cc1ccccc1C#N (centres undefined),12.31
13,CCCC(=O)N(CCCN1CCOCC1)c1nc2c(C)c(C)ccc2s1.Cl,46.86
14,Cc1ccc2cc(CN(C)Cc3ccccn3)c(=O)[nH]c2c1,-6.108
15,O=C(NC1CC1)C1=CC2(CCN(CC3CC3)CC2)c2ccccc21.O=C(O)C(F)(F)F,-12.48
16,O=C1CCCC2=C1C(c1ccccc1Cl)Nc1nonc1N2 (centres undefined),3.129
17,Cc1ccc(CC(=O)N2CC[C@@H]3CN(CCN(C)C)CCO[C@@H]3C2)cc1.O=C(O)C(F)(F)F.O=C(O)C(F)(F)F,-3.479
18,O=C(O)C(F)(F)F.c1cnc(N2Cc3nccn3CC(COc3cccnc3)C2)nc1 (centres undefined),-4.281
19,O=C(N1CCCC1)N1CCOCC2(CCN(Cc3cccs3)C2)C1.O=C(O)C(F)(F)F (centres undefined),-28.46
20,O=C(O)C(F)(F)F.O=C(O)C(F)(F)F.c1cncc(O[C@H]2CC[C@H]3[C@H]2OCCN3C2CCC2)c1,-41.43
21,Cl.Cl.NCC1CN(c2ncnc3[nH]cnc23)CCO1 (centres undefined),-17.53
22,Cl.NC(=O)COc1ccc(CNCc2cc(F)cc(F)c2)cc1,-21.98
23,CC(N(C)Cc1nc2c(cnn2C)c(=O)[nH]1)C(C)(C)C (centres undefined),4.654

row,SMILES,Percent Effect [%]
1,COCCNC1(c2ccc(Cl)cc2)CCOCC1,20.91
2,O=C(O)C(F)(F)F.O=C(O)C(F)(F)F.c1cc(CO[C@H]2CC[C@H]3[C@H]2OCCN3Cc2nccs2)ccn1,-1.961
3,Cc1noc(C)c1CN1CCO[C@H]2CN(Cc3ccc(F)cc3)C[C@H]21.O=C(O)C(F)(F)F.O=C(O)C(F)(F)F,-6.13
4,Cn1cnc(S(=O)(=O)N2CC3(CCN(Cc4ccncc4)C3)C2)c1.O=C(O)C(F)(F)F.O=C(O)C(F)(F)F.O=C(O)C(F)(F)F,36.02
5,CN(Cc1noc(C2CC2)n1)C1CCN(CCc2cccs2)C1 (centres undefined),12.6
6,Cc1ccnc(NC(=O)c2[nH]nc(C(C)C)c2Br)c1,68.96
7,N#Cc1cccc(CN2CC[C@@H]3[C@@H]2CC(=O)N3Cc2ccncc2)c1.O=C(O)C(F)(F)F.O=C(O)C(F)(F)F,1.363
8,Cc1ccc(CN2CCC3(CCC(C(=O)N(C)C)O3)CC2)o1.O=C(O)C(F)(F)F (centres undefined),-7.412
9,CC(Cn1cccn1)NCc1csc2c1CCCC2 (centres undefined),-4.744
10,Cc1ccc(Nc2nccc(C3CCN(C(=O)CN)C3)n2)nc1.Cl (centres undefined),-1.968
11,CN(Cc1cn2c(n1)CN(CC1CC1)CC2)Cc1ccco1.O=C(O)C(F)(F)F.O=C(O)C(F)(F)F,9.036
12,Cc1nc(NC(=O)C2(C)CN(C)CCO2)sc1C.Cl (centres undefined),-1.317
13,C1CCCN(CC2CCCN(Cc3noc(C4CC4)n3)C2)CC1 (centres undefined),7.551
14,CCN(CC)C(=O)Cn1ccc2cc(NC(=O)C3CC3)ccc21,25.7
15,CCCc1noc(CCC(=O)NC(C)c2nnc3n2CCCCC3)n1 (centres undefined),-4.52
16,Cc1ccccc1CN1CCCC1c1cccc(Nc2nccs2)n1 (centres undefined),106.1
17,Cc1csc(CCNCc2cnc3c(c2)c(C)nn3C)n1.Cl,6.139
18,Cc1ncc2c(n1)C1(CCN(C(=O)C3CC3)CC1)OCC2.Cl,6.327
19,C=C(C)CSc1nnc(CCNC(=O)OC(C)(C)C)o1,54.16
20,O=C(CCc1ccco1)Nc1cc(C(F)(F)F)c[nH]c1=O,-7.508
21,Cc1ccc(C2(CN3CCN(Cc4cnc(C)n4C)CC3)CC2)cc1.Cl,-8.472
22,C[C@@H](N)C(=O)N1CC2(CCNCC2)c2cc(Cl)ccc21.Cl.Cl,-22.5
23,Cn1cccc1C(=O)N1CCO[C@@H]2CN(Cc3nccs3)C[C@@H]2C1.O=C(O)C(F)(F)F,-1.358

row,SMILES,Percent Effect [%]
1,COCCCN(CCOC)Cc1nc2c(cnn2C)c(=O)[nH]1,18.48
2,Cc1cc(NCCO)nc(-c2ccccc2O)n1,5.939
3,CCCOC1CCCN(Cc2nc(-c3ccc(F)cc3F)oc2C)C1 (centres undefined),-26.76
4,Fc1ccccc1CC1CCN(Cc2nccs2)CC1,7.97
5,CN(Cc1ccccc1OC(F)(F)F)C(=O)C1CCCN(C(N)=O)C1 (centres undefined),92.25
6,COc1ccc(Cl)cc1CS(=O)(=O)Cc1nc(C)no1,62.62
7,CCCN(C(=O)c1ccccn1)c1nc2c(s1)CCc1c-2cnn1C,103.2
8,Cl.O=C(c1ccccc1Cl)N1CCN(CCc2ccccn2)CC1,-2.792
9,COc1cccc(CNCCNS(=O)(=O)Cc2ccccc2)c1,-28.9
10,O=C(CC1CCCC1)N1CCC(c2cc3ncccc3c(O)n2)CC1,63.36
11,Cc1ccc(C(C)N(C)CCS(=O)(=O)CCC(N)=O)cc1 (centres undefined),68.62
12,CN1CCC(c2n[nH]c3ncccc23)C1.O=CO (centres undefined),50.56
13,CN(C)c1ncnc2c1CCN(CC1CCCC1)CC2.O=C(O)C(F)(F)F,2.211
14,Cc1cnc(Nc2cccc(C3CCCN3Cc3cn(C)nc3C)n2)s1 (centres undefined),104.4
15,CC(=O)N1CCC[C@@H](NCc2c[nH]c3ccccc23)[C@@H]1c1ccc(C)s1.Cl,67.48
16,CCSCCn1cc(-c2nccs2)nn1,12.13
17,O=C(N1CCCO1)[C@@]12CCO[C@@H]1CCN(Cc1cccs1)C2.O=C(O)C(F)(F)F,-21.11
18,Cc1cc2n(n1)CC(CNC1CCN(Cc3ccccc3C)CC1)CN2 (centres undefined),13.82
19,CN(C)c1ccccc1CN1CCC(N2CCCC2=O)CC1,-7.548
20,O=C(NCCc1cccnc1)c1nc2c(s1)CCCN2C(=O)C1CC1.O=C(O)C(F)(F)F,31.31
